Source: PubChem BioAssay
Hits are enriched below; roughly 2.3% of the tested compounds scored in any of these assays.
ALOX12 inh – inhibitors of human 12S-lipoxygenase ALOX12; P18054; purified 12hLO, xylenol orange hydroperoxide absorbance; 1.1% of 580,000 active; Potency, µM (titrated, usually from 108 µM), without a hit: top-dose activity change, negative = inhibition, actives largely listed as inhibitors; AID 1671190; further: on the % scale 0 is the no-effect control and ±100 the full control effect
Target sequence (P18054 whole entry, looked up): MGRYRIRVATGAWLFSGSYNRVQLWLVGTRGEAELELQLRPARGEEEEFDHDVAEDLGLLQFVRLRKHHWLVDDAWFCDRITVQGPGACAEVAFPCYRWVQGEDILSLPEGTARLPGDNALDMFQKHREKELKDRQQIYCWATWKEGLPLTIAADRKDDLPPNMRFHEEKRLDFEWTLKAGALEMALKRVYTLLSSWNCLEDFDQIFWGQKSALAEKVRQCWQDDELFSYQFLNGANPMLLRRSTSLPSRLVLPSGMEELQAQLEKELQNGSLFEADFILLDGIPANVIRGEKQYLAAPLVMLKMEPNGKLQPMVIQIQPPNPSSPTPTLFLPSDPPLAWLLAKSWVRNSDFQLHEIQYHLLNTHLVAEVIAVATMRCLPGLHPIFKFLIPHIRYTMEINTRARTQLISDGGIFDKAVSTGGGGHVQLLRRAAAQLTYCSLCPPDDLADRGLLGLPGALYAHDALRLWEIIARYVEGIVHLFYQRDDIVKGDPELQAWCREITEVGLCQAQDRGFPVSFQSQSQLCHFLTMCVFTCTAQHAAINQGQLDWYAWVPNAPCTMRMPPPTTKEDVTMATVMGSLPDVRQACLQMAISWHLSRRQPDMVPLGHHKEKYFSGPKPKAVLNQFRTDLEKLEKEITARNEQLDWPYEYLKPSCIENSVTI
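Purified human 12hLO at 150 nM in 25 mM Hepes, 0.01% Triton X-100, pH 7.0, preincubated 15 min at room temperature with compound. Reaction started with 40 uM arachidonic acid, 30 min at room temperature. Hydroperoxide measured by Fe-xylenol orange, 573/405 nm absorbance ratio.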
GRP78 ERSR act – ER stress response induction in glioma; U87-MG GRP78 promoter luciferase reporter, 16 h; Potency, µM, inactives show top-dose activation, usual class: activators; 0.02% of 420,000 active; further: series mostly up to about 76 µM; % of control where 0% means no effect; nearly all actives have a fitted effect of over 35% in size
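Stably transfected U87-MG glioma cells carrying a GRP78-based luciferase sensor; 16 h compound incubation. Luminescence end-point read 10 min after Bright-Glo addition at room temperature.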
GLP-1R inv ag – GLP-1 receptor (human) inverse agonism | P43220 | HEK293 GLP-1R CRE-luciferase, luminescence, 24 h; GLP-1R form is constitutively active | Potency, µM (titrated, usually from 38.3 µM), inactives show top-dose activity change, negative = inhibition, most hits filed as inhibitors | 1.6% of 410,000 active; further: on the % scale 0 is the no-effect control and ±100 the full control effect; nearly all actives have a fitted effect of over 55% in size
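Seeding at 200 cells/uL, 12 h culture, 24 hr compound treatment, then luciferase reagent and a luminescence read; cells are HEK293 stably expressing a constitutively active GLP-1R plus cAMP-responsive luciferase.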
PTHR1 agonist – PTHR1 (human) receptor agonism. HEK293 GP2 PTHR1 cells, GloSensor cAMP luminescence, 1 h. Potency, µM (doses to about 115 µM), without a hit: at the highest dose activation, actives largely listed as activators. 0.075% of 410,000 active. AID 743266; further: nearly all actives have a fitted effect of over 55% in size
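HEK-293-derived GP2 cells expressing PTHR1 and a GloSensor cAMP reporter, 3,000/well, plated overnight, given luciferin plus IBMX (each 0.5 mM as added) for 1 h at 37 °C, then compound for 1 h at 37 °C. Luminescence was read after 15 min at room temperature.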
GLP1R ag – activates the human GLP-1 receptor. P43220. HEK293 GLP-1R CRE-luciferase, luminescence, 4-6 h; cells express a hypersensitive GLP-1R form. Potency, µM (doses to about 45.6 µM), inactives show at the top dose activation, most hits filed as activators. 0.007% of 380,000 active. AID 624172; further: % of control where 0% means no effect
GLS inh – inhibitors of human glutaminase (GLS); O94925; GLS enzymatic activity, qHTS titration; Potency, µM (doses to about 45.5 µM), without a hit: at the highest dose activity change, negative = inhibition, hits mostly inhibitors; 0.21% of 410,000 active; further: on the % scale 0 is the no-effect control and ±100 the full control effect
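hKGA; 45 mM KH2PO4 pH 8.2 + 0.02% Tween-20; cpd via pin tool; 1 mM Gln soln; GluOx/HRP/Amplex Red; RT 30 min; fluor. t0 & final.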
* hit, by the source's call; i = inactive; ? = inconclusive; . = not tested or not shown; ! = not confirmed by another sample; [ ] = another dose, or the depositor's remark. The call rests on the fitted dose curve; in most records, active means well fitted curve in the direction sought with a large enough effect; inconclusive means small, poorly fitted or top-dose-only effect, or another doubt; inactive means no such curve, though single readings can be large; an effect the other way counts as inactive or inconclusive. Potency means the concentration at half of the fitted maximal effect.

SMILES	ALOX12 inh	GRP78 ERSR act	GLP-1R inv ag	PTHR1 agonist	GLP1R ag	GLS inh
COc1ccc(-c2nc3ccccc3c(=O)n2O)cc1	27.7%	5.7%	?	50.1µM*	-2.4%	7.6%
CC(C)C[C@@H]1NC(=O)[C@H](Cc2ccccc2)N(C)C(=O)[C@H](C)NC(=O)c2ccccc2NC(=O)[C@H](Cc2ccc(O)cc2)N(C)C1=O	14.1%	-2.1%	10µM*	-30.4%	-4.1%	-1.3%
COc1ccccc1-c1nc(N(C)C)c2ccccc2n1	31.6µM*	1.7%	.	.	.	.
CN(CCO)C(=O)c1nc(-c2ccc3cc[nH]c3c2)no1	-4.7%	.	.	.	.	.
Cc1cc(Br)cnc1NC(=S)Nc1ccc(F)cc1F	14.1µM*	0.9%	?	-25.9%	-3.1%	-17.8%
Cc1ccc(CNC2CC3CCC2(C)C3(C)C)s1 (configuration not stated)	26.7%	.	.	.	.	.
Cc1ccccc1CSc1nc2c(=O)[nH]cnc2n1-c1ccccc1	-4.1%	.	.	.	.	.
C=CCn1c(=NC(=O)c2ccc(S(=O)(=O)N3CCc4ccccc4C3)cc2)sc2cc(S(N)(=O)=O)ccc21	-1.7%	-8.2%	?	i	0.7%	6.2%
Cc1ccc(OCC(=O)N/N=C/C=C/c2ccco2)cc1C	39.8µM*	?	0.0%	-25.5%	-1.5%	0.1%
CC(=O)Nc1ccc(C2=NNC(=Nc3cccc(S(=O)(=O)N(C)C)c3)SC2)cc1	.	-1.0%	?	i	-4.1%	18.6%
COc1ccc(S(=O)(=O)n2oc(=O)cc2-c2ccccc2)cc1	?	2.9%	5.7%	i	-1.9%	10.5%
N#Cc1ccc(/C=N/Nc2cccc(Cl)c2)cc1	2.51µM*	.	.	.	.	.
CCOc1ccc(NC(=O)c2nn(C)c(=O)c3ccccc23)cc1S(=O)(=O)N(C)C	-1.6%	.	.	.	.	.
Cc1ccc(C(=O)/C=C/c2ccc(-c3ccccc3Cl)o2)cc1	7.08µM*	.	.	.	.	.
CCC(=O)Nc1ccc(C(=O)NN=C(C)C)cc1	-21.1%	.	.	.	.	.
CCCCC(=O)NC1(C(F)(F)F)C(=O)N(Cc2ccccc2)C(C)=C1C(=O)c1ccccc1 (configuration not stated)	14.7%	.	.	.	.	.
O=C1OCCN1C(=O)[C@H]1[C@H](c2ccc(F)cc2)C(c2cccc(Cl)c2)=NN1c1ccc(Br)cc1	-16.7%	0.7%	8.91µM*	-11.4%	-3.8%	-1.9%
O=C(c1ccc(OC2CCN(CCc3ccccc3)CC2)cc1)N1CCCC(CO)C1 (configuration not stated)	-14.6%	-2.3%	1.1%	i	-2.7%	1.4%
Cc1ccc(-c2cn(-c3cccc(Cl)c3)c(S(=O)(=O)CC(=O)Nc3cccc(C)c3)n2)cc1	-27.4%	3.6%	8.91µM*	i	.	-4.0%
CC(C)CC(=O)Nc1ncc([N+](=O)[O-])s1	?	1.4%	?	-24.1%	0.2%	?
C/C(=N\NC(=S)NCCc1ccccc1)c1ccc(Cl)cc1Cl	44.7µM*	-4.6%	?	-22.9%	11.1%	-2.1%
Cc1cc(-c2nnco2)c(C)n1-c1ccc(F)cc1	12.2%	8.6%	56.7%	7.08µM*	4.2%	3.5%
O=c1[nH]c2c(s1)C(c1cccnc1)C1C3CCC(C3)C1S2 (configuration not stated)	.	-0.9%	13.0%	i	7.0%	1.6%
CC(C)NC(=O)Nc1ccc2c(c1)C(=O)N([C@H](C)CO)C[C@H](C)[C@@H](CN(C)Cc1ccc(C(F)(F)F)cc1)OCCCC[C@H](C)O2	-22.8%	-0.9%	10µM*	-21.9%	2.5%	0.8%
O=C(Cn1nc2c(cc1=O)CCCC2)NC1CC1	37.2%	.	.	.	.	.
SMILES	ALOX12 inh	GRP78 ERSR act	GLP-1R inv ag	PTHR1 agonist	GLP1R ag	GLS inh
COc1ccc(CN(C)CC2CCCN(CCc3ccc(F)cc3)C2)cc1OC (configuration not stated)	?	-2.1%	11.2µM*	-24.4%	4.1%	-6.4%
O=C(O)CN1C(=O)/C(=C\C(Br)=C\c2ccccc2)SC1=S	35.5µM*	-6.1%	77.8%	-15.1%	-2.0%	-22.1%
Cc1cccc(-c2nc(SCc3noc(CCC(=O)Nc4ccc5ccccc5c4)n3)n[nH]2)c1	-19.0%	.	.	.	.	.
CC(Sc1nc2cc(Cl)ccc2s1)C(=O)NCc1ccc2c(c1)OCO2 (configuration not stated)	-28.6%	.	.	.	.	.
CCOc1cccc(-c2cc(C(=O)O)c3cc(C)cc(C)c3n2)c1	-0.2%	.	.	.	.	.
CCOCCCNC(=O)c1cc(Sc2ccc(C)cc2)nc2ccccc12	-7.2%	-4.6%	10µM*	-30.5%	8.9%	6.1%
COc1cc(NC(=O)C(c2ccccc2)c2ccccc2)c(OC)cc1Cl	12.3%	.	.	.	.	.
COc1cc(Cn2c3ccc(NC(=O)CCc4ccccc4)cc3c(=O)n2C)ccc1F	?	-5.5%	2.24µM*	-34.9%	9.1%	-2.7%
Cc1cc(C(=O)NC(C)CCc2ccccc2)c2cccc(C)c2n1 (configuration not stated)	26.4%	.	.	.	.	.
CC(C)(C)OC(=O)N(CCc1ccccc1)Cc1ccc(OCc2cccc(NC(=O)/C=C/c3ccccc3)c2)cc1	-11.1%	-2.9%	?	i	-0.3%	-7.0%
Cc1[nH]c(=O)[nH]c(=O)c1S(=O)(=O)Nc1ccccc1Cl	25.3%	.	.	.	.	.
Cc1ccc(S(=O)(=O)N/N=C/c2cc(Br)ccc2O)cc1	-20.3%	0.1%	?	-26.8%	-0.3%	10.9%
Cn1c(=O)c2nc(SCC(=O)Nc3ccc(F)c(Cl)c3)n(C)c2n(C)c1=O	-6.4%	.	.	.	.	.
O=S(=O)(c1cccs1)N1CN(Cc2ccco2)c2nc3ccccc3nc21	-12.1%	3.1%	1.78µM*	i	22.7%	0.3%
O=C(NC(Cc1ccccc1)C(=O)N1CCN(c2ccccc2)CC1)c1ccco1 (configuration not stated)	-1.9%	.	.	.	.	.
CC(NC(=O)c1sc2ccccc2c1Cl)c1ccncc1 (configuration not stated)	-31.7%	.	.	.	.	.
COc1ccc(CNC(=O)c2cc(C(C)C)nc3onc(C)c23)cc1OC	-9.8%	.	.	.	.	.
O=C(O)CCc1ccc(-c2ccc(Cl)cc2)n1Cc1ccco1	39.8µM*	-0.3%	3.6%	i	0.4%	7.5%
N#Cc1ccc(CN2CCC(c3ccnn3CCO)CC2)c(F)c1	31.4%	.	.	.	.	.
COc1ccccc1N(C)S(=O)(=O)c1ccc(C(=O)NNC(=O)c2ccccc2O)cc1	3.4%	-3.8%	?	-18.8%	-11.3%	23.6%
CC(O)CNCCCOc1ccc(C(C)(C)c2ccccc2)cc1 (configuration not stated)	4.47µM*	.	.	.	.	.
